The results in this text go back to PMC5913336, “True equilibrium measurement of transcription factor-DNA binding affinities using automated polarization microscopy”.

The first experiment deals with T1, Kni (Drosophila melanogaster, UniProt P10734 2-102).
T1 sequence: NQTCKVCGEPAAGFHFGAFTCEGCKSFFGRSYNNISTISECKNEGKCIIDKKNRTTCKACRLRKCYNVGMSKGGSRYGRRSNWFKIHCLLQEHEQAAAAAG
Description: FP; 33 mM phosphate pH 7.0, 90 mM NaCl, 0.01% Tween 20, 0.1 mM DTT, 0.5% agarose; room temperature. As to conditions: tags: N-GST (pGEX-6P-1, kept); dsDNA, one strand shown.
Take CAAAACTAGAGCAGT: the binding signal is 2.97 Kd / Kd of best base at the position.
Same read-out and setting: as for CAGAACTAGAGCACT, the figure is 1.99 Kd / Kd of best base at the position.
Turning to CAAAACTACAGCACT, the binding signal is 52.4 Kd / Kd of best base at the position.
Still for that read-out and setting: for CAAACCTAGAGCACT the value was 16.3 Kd / Kd of best base at the position.
Same read-out and setting: for CAAAACTAGCGCACT the value was 9.49 Kd / Kd of best base at the position; for CAAAACTATAGCACT, 12.9 Kd / Kd of best base at the position.
On the same count and under the same terms, as for CAAAACTAGAGCCCT, the figure is 12.1 Kd / Kd of best base at the position.
With CAAAACCAGAGCACT, the binding signal is 2.45 Kd / Kd of best base at the position.
On to CTAAACTAGAGCACT, for which the binding signal was 1.45 Kd / Kd of best base at the position.
Same read-out and setting: as for CAAAACTAGAGCGCT, the figure is 3.42 Kd / Kd of best base at the position.

In another experiment the target is T2, Cad (Drosophila melanogaster, UniProt P09085 273-344).
T2 sequence: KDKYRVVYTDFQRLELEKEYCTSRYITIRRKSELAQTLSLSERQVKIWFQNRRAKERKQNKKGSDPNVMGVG
Description: FP; 20 mM Tris-acetate pH 7.0, 50 "nM" NaCl as printed (probably mM), 0.01% Tween 20, 0.1 mM DTT; conventional titration. As to conditions: tags: N-GST (pGEX-6P-1, kept); dsDNA, one strand shown.
For CACTTTTTGTA, the binding signal was 29 Kd / Kd of best base at the position.
Same read-out and setting: as for CACTTTTTAAA, the figure is 13.6 Kd / Kd of best base at the position.
Still for that read-out and setting: as for CACTTTTTATG, the figure is 2.2 Kd / Kd of best base at the position; as for CACTTTTTCTA, 287 Kd / Kd of best base at the position; as for CAGTTTTTATA, 1.11 Kd / Kd of best base at the position.
As to CACTTTTTATA, the Kd (commonly the constant that tells how readily two partners part at equilibrium) was roughly 50 pM.
As for CACTTTTCATA, the binding signal is 17.6 Kd / Kd of best base at the position.
As to CACTTTTGATA, the binding signal is 50.5 Kd / Kd of best base at the position.
In the case of CACTTTTTATC, the binding signal was 13.5 Kd / Kd of best base at the position.
Still for that read-out and setting: as for CACTTTTTACA, the figure is 1.6 Kd / Kd of best base at the position; as for TACTTTTTATA, 1.3 Kd / Kd of best base at the position.
On the same count and under the same terms, for CACTTCTTATA the value was 16.8 Kd / Kd of best base at the position; for CTCTTTTTATA, 4.6 Kd / Kd of best base at the position.
Turning to CATTTTTTATA, the binding signal was 6.67 Kd / Kd of best base at the position.
The same measure, in the same setting: as for GACTTTTTATA, the figure is 1.8 Kd / Kd of best base at the position; as for CACTTGTTATA, 16.7 Kd / Kd of best base at the position; as for AACTTTTTATA, 2.9 Kd / Kd of best base at the position.
Still for that read-out and setting: for CACTTTTTATT the value was 5.4 Kd / Kd of best base at the position.
On the same count and under the same terms, as for CGCTTTTTATA, the figure is 3.5 Kd / Kd of best base at the position.
Take CACTTTTAATA: the binding signal was 4.1 Kd / Kd of best base at the position.
Still for that read-out and setting: as for CAATTTTTATA, the figure is 2 Kd / Kd of best base at the position; as for CACTTTTTAGA, 16 Kd / Kd of best base at the position; as for CACTCTTTATA, 7.2 Kd / Kd of best base at the position.
Still for that read-out and setting: as for CACGTTTTATA, the figure is 5.5 Kd / Kd of best base at the position; as for CACTTTCTATA, 37.9 Kd / Kd of best base at the position; as for CACTGTTTATA, 3.1 Kd / Kd of best base at the position.
For CACATTTTATA, the binding signal is 2.5 Kd / Kd of best base at the position.
The same measure, in the same setting: as for CACCTTTTATA, the figure is 1.7 Kd / Kd of best base at the position.
Still for that read-out and setting: for CACTTTATATA the value was 3 Kd / Kd of best base at the position; for CACTTTTTTTA, 181 Kd / Kd of best base at the position.
